Where “and” joins values, the source holds several entries; their conditions need not be identical. Equal values may be shown once. Records with an inconclusive call do not appear. Calls of active or inactive are those of the source. Calls come from the whole dose curve; as a rule, active = well fitted curve in the direction sought with a large enough effect; inconclusive = small, poorly fitted or top-dose-only effect, or another doubt; inactive = no such curve, though single readings can be large; an effect the other way counts as inactive or inconclusive.
Columns and labels:
[1] = molecular target: Cellular tumor antigen p53 (Homo sapiens) (UniProt P04637); assay: Primary qHTS for small molecule compounds that upregulate eGFP-tagged delta133p53alpha (in N-terminal) cells. (AID 2060322); details: NCI-H358 eGFP-delta133p53alpha fluorescence, 24 h; activation: hits give high values; note: nearly all actives have a fitted effect of over 75% in size; note: potency is the fitted concentration of half-maximal effect;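 for activation: cells pre-induced with doxycycline then dosed without doxycycline; series mostly up to about 56 µM; 0% = DMSO vehicle and 100% = reference activator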
Summary of the method: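 NCI-H358 cells pre-induced 24 h with 10 ng/ml doxycycline for eGFP-delta133p53alpha, plated dox-free and exposed 24 h at 37C to titrated compounds. Fixed, Hoechst-stained; gated GFP peak intensity by laser scanning cytometry, normalized to DMSO (0%) and 57.5 uM 5-azacytidine (100%).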

[2] = molecular target: Aldehyde dehydrogenase, mitochondrial (Homo sapiens) (UniProt P05091); assay: qHTS for Inhibitors of the Aldehyde Dehydrogenase Family (ALDH2) Primary screen (AID 2061308);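 note: plate controls were vehicle for no effect and reference inhibitor for full effect; nearly all actives have a fitted effect of over 55% in size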
[3] = molecular target: Retinaldehyde dehydrogenase 3 (Homo sapiens) (UniProt P47895); assay: qHTS for Inhibitors of the Aldehyde Dehydrogenase Family (ALDH1A3) Validation screen (AID 2061312); note: nearly all actives have a fitted effect of over 45% in size; note: potency is the fitted concentration of half-maximal effect
[4] = molecular target: Retinaldehyde dehydrogenase 3 (Homo sapiens) (UniProt P47895); assay: qHTS for Inhibitors of the Aldehyde Dehydrogenase Family (ALDH1A3) Primary screen (AID 2061315);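 note: plate controls were DMSO vehicle for no effect and reference inhibitor for full effect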
[5] = BET inhibitor-based combinations targeting novel dependencies in MECOM-rearranged (r) AML: OCI-AML3 cell line (AID 2202232); details: Potency: OCI-AML3 viability; note: nearly all actives have a fitted effect of over 35% in size; note: potency is the fitted concentration of half-maximal effect
Summary of the method: (§1)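 A 48 hr incubation preceded viability reading by CellTiter-Glo, with 15 min room-temperature development. Dose series had 11 points; normalization used DMSO and empty wells; AUC was computed and mean-centered per line as Z-AUC.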

[6] = BET inhibitor-based combinations targeting novel dependencies in MECOM-rearranged (r) AML: MV-4-11 cell line (AID 2202233); note: nearly all actives have a fitted effect of over 45% in size; note: potency is the fitted concentration of half-maximal effect
Summary of the method: (§2)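 Each compound is tested in an 11-point concentration series against 500 seeded cells/well for 48 hr. The luminescent viability signal is normalized to DMSO and blank wells, then reduced to AUC and a cell-line-centred Z-AUC.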

[7] = BET inhibitor-based combinations targeting novel dependencies in MECOM-rearranged (r) AML: HNT-34 cell line (AID 2202234); note: nearly all actives have a fitted effect of over 35% in size; note: potency is the fitted concentration of half-maximal effect
Summary of the method: as §2

[8] = BET inhibitor-based combinations targeting novel dependencies in MECOM-rearranged (r) AML: UCSD-AML1 cell line (AID 2202235); note: nearly all actives have a fitted effect of over 40% in size; note: potency is the fitted concentration of half-maximal effect
Summary of the method: as §2

[9] = BET inhibitor-based combinations targeting novel dependencies in MECOM-rearranged (r) AML: AML-191 cell line (AID 2202236; note: nearly all actives have a fitted effect of over 35% in size; note: potency is the fitted concentration of half-maximal effect)
Summary of the method: as §1

[10] = BET inhibitor-based combinations targeting novel dependencies in MECOM-rearranged (r) AML: AML-194 cell line (AID 2202237; note: nearly all actives have a fitted effect of over 40% in size; note: potency is the fitted concentration of half-maximal effect)
Summary of the method: as §1

[11] = BET inhibitor-based combinations targeting novel dependencies in MECOM-rearranged (r) AML: SET-2 cell line (AID 2202231); details: SET-2 AML cells viability, CellTiter-Glo luminescence, 48 h; viability: hits give low values, concentration not given here; note: nearly all actives have a fitted effect of over 35% in size; note: potency is the fitted concentration of half-maximal effect;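 for viability: plate controls were DMSO treated cells for no effect and wells without cells for full effect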
Summary of the method: as §1

Sequence of Cellular tumor antigen p53 (Homo sapiens) (P04637 whole entry, looked up): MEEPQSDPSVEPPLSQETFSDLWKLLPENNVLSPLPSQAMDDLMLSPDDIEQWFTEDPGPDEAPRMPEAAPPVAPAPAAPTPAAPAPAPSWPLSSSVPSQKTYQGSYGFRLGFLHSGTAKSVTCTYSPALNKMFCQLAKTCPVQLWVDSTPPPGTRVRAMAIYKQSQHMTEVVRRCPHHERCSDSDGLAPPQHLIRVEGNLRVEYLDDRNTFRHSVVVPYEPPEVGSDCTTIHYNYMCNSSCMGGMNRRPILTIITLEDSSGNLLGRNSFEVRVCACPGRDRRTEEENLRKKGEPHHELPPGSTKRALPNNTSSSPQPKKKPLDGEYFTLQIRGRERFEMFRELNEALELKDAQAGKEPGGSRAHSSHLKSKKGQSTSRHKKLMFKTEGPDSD

C#CC[C@H](c1nc2cc(Cl)ccc2c(=O)n1Nc1ccccc1)N(CCCN)C(=O)c1cccc(Cl)c1F
inactive: Potency [2] | Potency [3] | Potency [4]
active: Potency [1] 4.78 µM | Potency [5] 0.59 µM | Potency [6] 1.05 µM | Potency [7] 0.372 µM | Potency [8] 1.05 µM | Potency [9] 3.32 µM | Potency [10] 3.32 µM

O=C1[C@H](CC[C@H](O)c2ccc(F)cc2)[C@@H](c2ccc(O)cc2)N1c1ccc(F)cc1
active: Potency [5] 20.9 µM | Potency [6] 16.6 µM
inactive: activation [1] -8.47% and 7.16% | Potency [2] | Potency [3] | Potency [4]

CCNCc1nc2c(N)nc3ccccc3c2n1CC(C)(C)O
inactive: activation [1] -0.477% | Potency [2] | Potency [3] | Potency [4] | viability [11] 94.4% | Potency [8]
active: Potency [6] 20.9 µM

COc1ccc(CCC(=O)Nc2nc3ccc(Cl)cc3s2)cc1OC
inactive: activation [1] 9.8% and 1.91% | Potency [2] | Potency [3] | Potency [4] | viability [11] 120% | Potency [6] | Potency [8] | Potency [9] | Potency [10]

COc1ccc2nc3n[nH]c(C)c3c(NCCOCCO)c2c1
inactive: activation [1] 6.21% | Potency [2] | Potency [3] | Potency [4] | Potency [5] | Potency [6] | Potency [7] | Potency [8] | Potency [9] | Potency [10]

CC(C)C(=O)Nc1ncc(-c2cc(C(F)F)nn2-c2c(Cl)cccc2Cl)s1
inactive: activation [1] 35.2% and 29.6% | Potency [2] | Potency [3] | Potency [4] | Potency [8]
active: Potency [5] 23.5 µM | Potency [6] 20.9 µM | Potency [7] 16.6 µM | Potency [9] 20.9 µM

CCCCOc1nc(N)c2c(n1)N(Cc1cccc(CN3CCCC3)c1)CC(=O)N2
inactive: activation [1] 5.73% | Potency [2] | Potency [3] | Potency [4] | viability [11] 111% | Potency [8] | Potency [9] | Potency [10]

CCCc1cc(C)[nH]c(=O)c1CNC(=O)c1cc(-c2ccnc(N3CCN(C)CC3)c2)cc2c1cnn2C(C)C
inactive: activation [1] -12.3% | Potency [2] | Potency [3] | Potency [4]
active: Potency [6] 23.5 µM

Cc1nc2c([nH]1)CCN(C(=O)c1ccc(NC(=O)c3ccccc3-c3ccccc3)cc1)c1ccccc1-2
inactive: activation [1] -5.73% and -5.25% | Potency [2] | Potency [3] | Potency [4] | Potency [8]
active: Potency [5] 14.8 µM | Potency [6] 20.9 µM

C[C@@H](NC(=O)c1ncnc(N)c1Cl)c1ncc(C(=O)Nc2cc(C(F)(F)F)c(Cl)cn2)s1
active: Potency [7] 2.35 µM | Potency [8] 8.33 µM
inactive: activation [1] 19.6% | Potency [2] | Potency [3] | Potency [4]

NC1(C(=O)N[C@@H](CCO)c2ccc(Cl)cc2)CCN(c2ncnc3[nH]ccc23)CC1
inactive: activation [1] 7.49% | Potency [2] | Potency [3] | Potency [4]
active: Potency [6] 4.17 µM | Potency [7] 10.5 µM | Potency [8] 1.48 µM

COc1ccc2cc(OCC3(C(=O)O)CN(C(=O)c4ccc(F)cc4)C3)ccc2c1
inactive: activation [1] 2.86% | Potency [2] | Potency [3] | Potency [4] | Potency [5] | Potency [7] | Potency [8] | Potency [9] | Potency [10]

COc1ccc2c(Oc3ccc(NC(=O)c4c(C)n(CC(C)(C)O)n(-c5ccccc5)c4=O)cc3F)ccnc2c1
active: Potency [6] 0.209 µM | Potency [7] 4.68 µM | Potency [9] 20.9 µM
inactive: activation [1] -9.3% and -1.91% | Potency [2] | Potency [3] | Potency [4] | Potency [8]

CCCCc1oc2ccc(NS(C)(=O)=O)cc2c1C(=O)c1ccc(OCCCN(CCCC)CCCC)cc1
active: Potency [6] 10.5 µM | Potency [7] 11.8 µM | Potency [8] 10.5 µM | Potency [9] 10.5 µM | Potency [10] 10.5 µM
inactive: activation [1] 2.56% | Potency [2] | Potency [3] | Potency [4]

CN(C)C1CCN(C(=O)c2ccc(NC(=O)Nc3nc(N4CCOCC4)nc(N4CCOCC4)n3)cc2)CC1
inactive: activation [1] -12.1% | Potency [2] | Potency [3] | Potency [4]
active: Potency [5] 0.132 µM | Potency [6] 0.105 µM | Potency [7] 0.105 µM | Potency [8] 0.296 µM | Potency [10] 0.59 µM

O=C(Nc1cccnn1)N1CCC(=Cc2cccc(Oc3ccc(C(F)(F)F)cn3)c2)CC1
active: Potency [9] 18.6 µM
inactive: activation [1] -1.43% | Potency [2] | Potency [3] | Potency [4] | Potency [8]

O=C(Nc1cccc(C(F)(F)F)c1)Nc1cc(S(=O)(=O)NC2CC2)ccc1-c1ccsc1
inactive: activation [1] 29.6% and 2.39% | Potency [2] | Potency [3] | Potency [4]
active: Potency [6] 26.3 µM

CCN(CC)Cc1ccc2cc(COC(=O)Nc3ccc(C(=O)NO)cc3)ccc2c1
inactive: Potency [2] | Potency [3]
active: Potency [1] 30.1 µM and 27.3 µM | Potency [11] 0.662 µM | Potency [5] 0.662 µM | Potency [6] 0.372 µM | Potency [7] 0.934 µM | Potency [8] 0.525 µM | Potency [9] 0.742 µM | Potency [10] 0.934 µM

O=C(NCCCNc1nc(Nc2cccc(CN3CCOCC3)c2)ncc1C1CC1)C1CCC1
active: Potency [6] 0.417 µM | Potency [7] 16.6 µM
inactive: activation [1] -15.3% | Potency [2] | Potency [3] | Potency [4]

C[C@@]1(C(=O)Nc2ccc(F)nc2)CCCN1c1nc(Nc2cc(C3CC3)[nH]n2)c2cccn2n1
active: Potency [5] 0.0742 µM | Potency [6] 2.95 µM | Potency [10] 1.48 µM
inactive: activation [1] 19.3% | Potency [2] | Potency [3] | Potency [4]

N#Cc1ccc(Oc2ccc3c(c2)COB3O)cc1
active: Potency [3] 2.82 µM | Potency [9] 13.2 µM
inactive: activation [1] 19.4% and -4.77% | Potency [2] | viability [11] 109% | Potency [7]

FC(F)(F)c1ccc(CNc2ccc(Cc3c[nH]c4ncccc34)cn2)cc1
inactive: activation [1] 2.39% | Potency [2] | Potency [3] | Potency [4]
active: Potency [5] 20.9 µM | Potency [6] 0.525 µM | Potency [9] 13.2 µM | Potency [10] 16.6 µM

Cc1ccc(Nc2cc(-c3cccc(N4C(=O)c5ccccc5C4=O)c3)ncn2)cc1NS(C)(=O)=O
inactive: activation [1] 19.8% and 20% | Potency [2] | Potency [3] | Potency [4]
active: Potency [6] 10.5 µM

O=C1Nc2ccc(Cl)cc2[C@@](C#CC2CC2)(C(F)(F)F)O1
active: Potency [6] 23.5 µM and 20.9 µM
inactive: activation [1] 17.5% and 0% | Potency [2] | Potency [3] | Potency [4] | Potency [8]

O=C(Nc1cccc(Br)c1)c1cccc(S(=O)(=O)N2CCCCCC2)c1
inactive: activation [1] 41.1% and -27.9% | Potency [2] | Potency [3] | Potency [4] | Potency [8]
active: Potency [6] 16.6 µM

COc1cc(C)c(Sc2cnc(NC(=O)c3ccc(CNC(C)C(C)C)cc3)s2)cc1C(=O)N1CCN(C(C)=O)CC1 (stereo not drawn)
inactive: activation [1] -11.2% and 19.6% | Potency [2] | Potency [3] | Potency [4]
active: Potency [5] 20.9 µM | Potency [6] 7.42 µM | Potency [8] 16.6 µM | Potency [9] 16.6 µM | Potency [10] 14.8 µM

c1cc(OCCN2CCCCC2)cc(-c2n[nH]c3ccc(-c4ncn[nH]4)cc23)c1
inactive: activation [1] 5.89% and 12.9% | Potency [2] | Potency [3] | Potency [4]
active: Potency [6] 1.86 µM | Potency [7] 14.8 µM | Potency [8] 13.2 µM

O=C(Nc1cccnc1)N1CCC(Cc2cccc(Oc3ccc(C(F)(F)F)cn3)c2)CC1
active: Potency [6] 5.9 µM | Potency [8] 26.3 µM | Potency [9] 20.9 µM
inactive: activation [1] -5.98% and -11% | Potency [2] | Potency [3] | Potency [4]

CN[C@@H](C)C(=O)N[C@H]1CN(C(=O)CC(C)C)CC[C@H]2CC[C@@H](C(=O)NC(c3ccccc3)c3ccccc3)N2C1=O
inactive: activation [1] 28.1% | Potency [2] | Potency [3] | Potency [4] | Potency [10]

CCC1=C(C)CN(C(=O)NCCc2ccc(S(=O)(=O)NC(=O)NC3CCC(C)CC3)cc2)C1=O (stereo not drawn)
inactive: activation [1] -11% and 10.7% and 1.91% | Potency [2] | Potency [3] | Potency [4] | Potency [7] | Potency [9] | Potency [10]

Cc1cc(N2CCOCC2)ccc1Nc1nc(NC2CCCCC2)c2[nH]cnc2n1
inactive: activation [1] 7.16% | Potency [2] | Potency [3] | Potency [4]
active: Potency [6] 1.32 µM | Potency [10] 4.17 µM

CC#C[C@@H](CC(=O)O)c1ccc(OCc2cccc(-c3ccc(C(F)(F)F)cc3)c2)cc1
active: Potency [9] 20.9 µM
inactive: activation [1] -17.2% | Potency [2] | Potency [3] | Potency [4] | Potency [7] | Potency [8]

c1ccc(CNc2nc(N3CCOc4ccccc43)nc3c2CCCC3)cc1
inactive: activation [1] -5.48% and -6.21% | Potency [2] | Potency [3] | Potency [4] | Potency [5] | Potency [8] | Potency [10]

Cc1nc(Nc2ncc(C(=O)Nc3c(C)cccc3Cl)s2)cc(N2CCN(CCO)CC2)n1
active: Potency [1] 9.53 µM | Potency [5] 13.2 µM | Potency [6] 13.2 µM | Potency [8] 7.42 µM | Potency [9] 14.8 µM | Potency [10] 11.8 µM
inactive: Potency [2] | Potency [3] | Potency [4]

CCOC(=O)C1=C(C)NC2=C(C(=O)CC(C)(C)C2)C1c1ccc(-c2ccccc2)cc1 (stereo not drawn)
active: Potency [5] 13.2 µM
inactive: activation [1] 5.7% | Potency [2] | Potency [3] | Potency [4] | Potency [8] | Potency [9] | Potency [10]

CCCCn1c(=O)n(Cc2ccccc2F)c(=O)c2[nH]c(Cc3ccc(NC(C)=O)cc3)nc21
inactive: activation [1] 0.477% | Potency [2] | Potency [3] | Potency [4] | Potency [5] | Potency [6] | Potency [8] | Potency [9] | Potency [10]

CCN(c1cc(-c2ccc(CN3CCOCC3)cc2)cc(C(=O)NCc2c(C)cc(C)[nH]c2=O)c1C)C1CCOCC1
inactive: activation [1] -17.7% | Potency [2] | Potency [3] | Potency [4] | Potency [7] | Potency [8] | Potency [9] | Potency [10]
